Lassa entry inh: qHTS for Inhibitors of binding or entry into cells for Lassa Virus; Potency, µM (titrated, usually from 37.9 µM), inactives show at the highest dose activity change, negative = inhibition, most hits filed as inhibitors; actives 1.2% (n = 300,000); AID 540256, 2011; Lassa virus pseudotype entry inhibition, cell reporter; calls by dose curve; tested in HEK293 cells; note: potency is the fitted concentration of half-maximal effect; % is set by controls: 0 for no effect and ±100 for the full control effect; nearly all actives have a fitted effect of over 50% in size
MARV entry inh: qHTS for inhibitors of binding or entry into cells for Marburg Virus; Marburg virus pseudotyped entry inhibition, cell reporter; Potency, µM (titrated, usually from 37.8 µM), for the others: at the highest dose activity change, negative = inhibition, actives largely listed as inhibitors; actives 1.8% (n = 300,000); calls by dose curve; tested in HEK293 cells; note: potency is the fitted concentration of half-maximal effect; % is set by controls: 0 for no effect and ±100 for the full control effect
FMDV antiviral: High Throughput Screening for Foot and Mouth Disease Virus Antivirals; AID 1159524, 2015; FMDV antiviral cell-based qHTS; actives 1.2% (n = 410,000); Potency, µM (titrated, usually from 57.9 µM), for inactives: at the highest dose activity change, negative = inhibition, usual class: inhibitors; calls by dose curve; tested in HEK293T cells; note: read-out not given here; potency is the fitted concentration of half-maximal effect; % is set by controls: 0 for no effect and ±100 for the full control effect; nearly all actives have a fitted effect of over 45% in size
HCV inhibitor: qHTS Assay for Inhibitors of Hepatitis C Virus (HCV). actives 3.4% (n = 340,000). Huh7.5.1 HCVcc-Cre infection, luciferase reporter, 44 h. Potency, µM (highest dose often 41.8 µM), without a hit: top-dose activity change, negative = inhibition, hits mostly inhibitors; active = well fitted inhibition curve with a large enough effect; inconclusive = small, poorly fitted or top-dose-only effect, or another doubt; inactive = no such curve, though single readings can be large or run the other way; note: potency is the fitted concentration of half-maximal effect; % is set by controls: 0 for no effect and ±100 for the full control effect
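Reporter virus HCVcc-Cre (~0.5 moi) infects cells exposed to compound; seeding density 1,000 cells/well with 4 h settling beforehand. Luminescence, 15 sec read, taken 44 h post-infection following a 15 min RT substrate incubation.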
HCMV antiviral: qHTS Assay for inhibitors of the human cytomegalovirus (HCMV). HFF cells, HCMV-luciferase reporter, 72 h; hits give low values. activity change, negative = inhibition, % at 57.5 µM. actives 4.5% (n = 410,000). AID 1259415, 2018; in the data active = activity change below about -60%; inconclusive = no clear call, values can overlap the other calls; inactive = above about -39%; note: % is set by controls: 0 for no effect and ±100 for the full control effect
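Compounds were evaluated in HFFs infected with an HCMV luciferase reporter virus (MOI 1 PFU/cell). Luciferase in lysates collected 72 h post infection served as the replication measure.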
SARS PLpro yeast: qHTS of Yeast-based Assay for SARS-CoV PLP | S. cerevisiae expressing SARS-CoV PLpro, growth rescue | Potency, µM (doses to about 32.9 µM), for the others: at the top dose activity, positive = growth rescue, hits mostly activators | actives 0.19% (n = 330,000) | AID 485353, 2010; calls by dose curve; note: potency is the fitted concentration of half-maximal effect; 0% is about no effect; nearly all actives have a fitted effect of over 55% in size
The depositor's hits bear a star; ? = inconclusive; . = not tested or not shown; [ ] = dose if it differs, or a comment. A selection: hits, their analogues and other compounds. The true share with any hit is near 8%.

SMILES	Lassa entry inh	MARV entry inh	FMDV antiviral	HCV inhibitor	HCMV antiviral	SARS PLpro yeast
CCOc1nc2cccc(C(=O)OC(C)OC(=O)OC3CCCCC3)c2n1Cc1ccc(-c2ccccc2-c2nn[nH]n2)cc1 (stereo not given)	.	.	-8%	.	-86*	.
CN(C)S(=O)(=O)c1ccc(NC(=O)CSc2nc3ccccc3n2-c2ccccc2)cc1	18µM*	?	0%	?	?	-3%
CC(=O)c1ccc(NC(=O)Nc2ccc3c(c2)nc(C)n3C)cc1	-1%	?	72%	-6%	-24	1%
COc1cc(NS(=O)(=O)c2ccc(NC(=O)COc3ccc(Cl)cc3Cl)cc2)nc(OC)n1	-2%[46.1 µM]	?	19%	.	15	.
CCCCOc1ccc(/C=C/C(=O)Nc2ccc([N+](=O)[O-])cc2C)cc1	0%	-7%	0%	?	-12	3%
Cc1cccc(-c2nn(-c3ccccc3)cc2C(=O)Nc2cccc(S(=O)(=O)NC3=NCCC3)c2)c1	-1%	-23%	56%	-32%	-17	-1%
O=C(NCCc1ccc(Cl)cc1)c1ccc(CSCc2ccc(Cl)cc2)o1	-19%[46.1 µM]	.	0%	.	-30	.
N#Cc1c(N)n(CCNC(=O)c2cccs2)c2nc3ccccc3nc12	-13%	-2%	-12%	9%	-34	1%
COc1ccc2[nH]cc(C(=O)CCl)c2c1	.	.	28µM*	?	-100*	0%
O=S(=O)(Cc1ccccc1)Nc1ccccc1	.	.	7%	3%	1	3%
COc1ccc(-c2nc3ccccc3n3c(-c4cccc(C)c4)c4c(=O)n(C)c(=O)n(C)c4c23)cc1OC	2%[46.1 µM]	2%[46.1 µM]	?	.	?	.
COc1ccccc1C=C1CCc2ccccc2C1=O	.	.	-35%	.	15	.
CCc1ccc(-c2[nH]nc3nc(-c4ccc(OC)cc4)cc(C(=O)NCCc4ccc(OC)c(OC)c4)c23)cc1	8%[46.1 µM]	.	?	.	-91*	.
O=C1N(Cc2ccc(Br)cc2)c2cccc(Br)c2[C@@]12O[C@H](COc1ccccc1)CC1=CCCC12 (stereo not given in full)	.	11%[14.2 µM]	.	.	.	.
COCCCn1c(N)c(C(=O)NCCC(C)C)c2nc3ccccc3nc21	-10%	?	-13%	8.9µM*	-27	-9%
COC(=O)[C@H]1[C@H](CO)[C@H]2Cn3c(ccc(Br)c3=O)[C@H]2N1Cc1ccc2c(c1)OCO2	.	.	.	.	10	.
COC(=O)CCC(=O)NC(=S)Nc1sc(C)c(C)c1C(N)=O	?	-24%	14%	1%	?	3%
N=c1c2c(n(Cc3ccc(F)cc3)c3c1CCC3)CCCC2	.	.	?	-25%	-100*	5%
CC(=O)Nc1cccc(Oc2ncnc3scc(-c4ccc(C(C)C)cc4)c23)c1	2.5µM*	2.8µM*	-18%	?	?	-7%
N#Cc1ccc(C(=O)Nc2cccc(NC(=O)c3ccco3)c2)c(F)c1	-12%	-9%	-28%	?	-74*	1%
CSC1=C(C#N)C(=O)NC(c2ccccc2O)S1 (stereo not given)	26%	-2%	?	19%	11	1%
COc1ccc(-c2cc(=O)c3ccccc3[nH]2)cc1	6%	-8%	22%	5%[8.37 µM]	17	-11%
CCOC(=O)N/N=C1/C[C@@H](O)[C@@H](O)[C@@H]2[C@H]3C(=O)N(c4ccc(F)cc4F)C(=O)[C@@H]3CC[C@@H]12	.	-21%[14.2 µM]	.	.	.	.
Cc1ccc(N(CC(=O)N2CCN(c3ccc(Cl)cc3)CC2)S(=O)(=O)c2c(C)nn(C)c2C)cc1	0%[46.1 µM]	-1%[46.1 µM]	-13%	.	3	.
COc1ccc(CNC(=O)CSc2ncc3c(n2)-c2cc(Cl)ccc2N(Cc2ccccc2)S3(=O)=O)cc1OC	1%[46.1 µM]	.	-8%	.	-12	.
SMILES	Lassa entry inh	MARV entry inh	FMDV antiviral	HCV inhibitor	HCMV antiviral	SARS PLpro yeast
CC(NC(=O)c1ccco1)C(c1cccs1)N1CCN(c2ccc(F)cc2)CC1 (stereo not given)	?	?	.	10µM*	?	-21%
O=C(Nc1ncc(Cc2ccccc2Cl)s1)c1ccc([N+](=O)[O-])cc1	-12%	-6%	?	?	-18	5%
CCN1C(=O)CC(c2ccccc2)N(C2CCCC2)c2nc(Nc3ccc(C(=O)NC4CCN(C)CC4)cc3OC)ncc21 (stereo not given)	.	.	-21%	8.9µM*	.	-23%
CCOC(=O)c1sc(N2C(=O)c3oc4cc(C)c(C)cc4c(=O)c3C2c2ccc(C)cc2)nc1C (stereo not given)	-1%[46.1 µM]	20%[46.1 µM]	-6%	.	-111*	.
COc1ccc([C@]23Cc4cc(C#N)ccc4C(O2)c2c(cc(C)n(-c4ccccc4)c2=O)O3)cc1	.	.	.	.	.	0%[6.58 µM]
COc1ccc(NC2=NC(=S)N(c3ccccc3C)C23CCCCC3)cc1	0%	-3%	-15%	2%	-18	28%
O=C([C@H](c1ccccc1)N1CCOCC1)N1CCOCC1	.	29%[46.1 µM]	.	.	.	.
COc1ccc(-c2nn(-c3ccccc3)cc2C(=O)Nc2cccc(S(=O)(=O)NC3=NCCC3)c2)cc1	.	.	29%	11µM*	-11	1%
COC(=O)c1c(-c2ccc(C)cc2)csc1NC(=O)Cc1ccc(OC)c(OC)c1	?	?	?	?	-65*	2%
COc1ccc(CNC(=O)CN2C(=O)CCCc3ccccc32)cc1	0%[46.1 µM]	.	12%	.	0	.
N=c1c2c(n(Cc3ccccc3)c3c1CCC3)CCC2	1.6µM*	?	?	?	-97*	-4%
COCc1cc(C2SCC(=O)Nc3c2c(=O)[nH]n3C(C)C)ccc1OC (stereo not given)	1%	0%[46.1 µM]	-8%	5.6µM*	12	1%
N=c1c2c(n(Cc3cccc(Cl)c3)c3c1CCC3)CCCC2	?	?	.	25µM*	-95*	-38%
C=C1C(=O)C=C[C@]2(C)C[C@@H]3OC(=O)[C@](C)(O)[C@H]3C[C@@H]12	.	.	28µM*	?	-98*	-6%
CC1=C(C(=O)N(C(C)C)C(C)C)CC(CC(=O)NCCc2ccccn2)C(=O)N1CCCN1CCCC1=O (stereo not given)	.	.	-8%	.	19	.
CCOC(=O)c1c(NC(=S)Nc2ccccc2)sc(C)c1C	-9%	3%	.	2%	-21	-2%
CCOC1=C2[C@H](c3ccccc3)N(S(=O)(=O)c3ccc(C)cc3)C(C(C)(C)C)[C@H]2C(C#N)(C#N)C(C#N)(C#N)C1 (stereo not given in full)	.	.	?	.	-100*	.
CC(=O)Nc1ccc(C(=O)N2CCCC(n3cc(C(=O)NCC(C)C)nn3)C2)cc1 (stereo not given)	.	.	3%	.	.	.
Cc1cccc(-n2cnc3c(sc4nc(N5CCOCC5)c5c(c43)CCCC5)c2=O)c1	?	?	?	18µM*	?	0%

Screening data from PubChem.
